Laboratory results: PubChem BioAssay AID1159506 (National Center for Advancing Translational Sciences (NCATS), 2015)
In all, about 59,000 sequences were measured (the read-out: median about -0.00055, lowest 2% from about -2 on). The entries come from a sample that favours the lowest values as a whole.

assay: Identification of proteins required for the processing of the EWS-FLI1 nascent transcript; details: TC32 Ewing sarcoma NR0B1-luc vs CMV-luc (EWS-FLI1 target promoter against control promoter), 48 h; screened at 20 nM (by protocol);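 note: robust z of luciferase light less the median z of siRNAs with the same seed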
Summary of the method: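 Genome-wide siRNA screen (Ambion v4.1, three siRNAs per gene, 20 nM final, RNAiMax) in Ewing sarcoma TC32 cells carrying NR0B1-promoter or CMV-promoter luciferase; OneGlo luciferase read 48 h post-transfection. Data normalized, z-score-MAD transformed and seed-adjusted.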

Row | Sequence | seed-corrected z-score
1 | UAUAAGUAAGCCUAGCUUG against C16orf54 | 0.684
2 | AAUUAGAUUACCUAAACAC against CDKL2 | 0.926
3 | AAAACACGUCGAAAUCUCC against RPL39 | 0.834
4 | UCUGGUACAUUCGAUAGCG against PTGFRN | 0.714
5 | AUCUGGAUCGCUCAGCUCC against TMEM235 | 0.0464
6 | AUAAGAUUGGAAUUCGACG against ARL6 | 0.549
7 | UCUCUUUCCUCUGCGUGCG against GDF7 | -2.92
8 | AAACUUUCUCCUUAAGGCC against PRR11 | -0.21
9 | UGAGUGAAGUGCGAUAUCC against ELL | 0.176
10 | UAGCUAUUACCUUACAUUG against HRG | 0.409
11 | UAUGUCCCAAAUAUACACC against SLC36A3 | 0.459
12 | CAAGUGGAUCGAGCUUGCG against RPL29P12 | 0.225
13 | UAGCUUCUCACAGACUUUC against KCTD8 | -2.45
14 | UCGGCGAUGUAGGAGAUGG against APBA2 | 0.0663
15 | UACACGUACGGGAUAUUUG against HTR3A | -0.067
16 | AUUGUAAUCGCGAAUAUCC against MESDC2 | 0.809
17 | UCCCAUUGAAAGCAUAUCC against TSHR | -1.47
18 | UGAACUUGCACACUUGAGU against KLK7 | 0.253
19 | AUGGGAAUAGGAAAGUAUG against OR2M4 | -2.09
20 | UCUCGGUCGAUGAAGUACC against KCTD7 | -3.05
21 | AUAGUUGCCGGUGCUCACC against PICK1 | -3.04
22 | UUCAUCACAACCUUCCGUG against TLR5 | 0.937

Row | Sequence | seed-corrected z-score
23 | UCAGGUUCUUUGUCUGACC against IRS1 | -1.53
24 | AUGUGGACAACCUUCUUUG against RPS10P9 | -1.14
25 | UCAGUGACAACAUCACGGC against PPP2R5D | 0.201
26 | AAACUAAUGAAAUAGUGCC against GPR39 | -0.0661
27 | ACACCAGUGAUUACUGUGC against FLJ44635 | -0.245
28 | UCUUUGCUAAGCUCGGAGG against RAD51C | -2.07
29 | UCCGGUAAGACAUUCUCUG against EAPP | 0.402
30 | ACAGAUAUAACACUCAUCG against ANO10 | -0.322
31 | AAACUUGUCAUCAGCACGC against MUC13 | 0.662
32 | UUCUUCUUAGAUUUAUGCC against RPL3 | -2.09
33 | UCGUCUAAAAUGACUAACG against SACS | 0.485
34 | UCAGGAGCAAAGCUUCUUC against VNN3 | 0.325
35 | GAAGGUGCAGAUCUGUUUG against SCX | -2.92
36 | UAGCAUACUAUUGUCCUGC against MRPL42 | 0.102
37 | UUCGAUGUCACAGGUCUGC against RGS14 | -0.247
38 | ACAUAUACUGGUAACACUG against SH3GLB1 | -0.404
39 | UGUACAAUGAGGAAGCUUC against LOC728903 | -0.125
40 | UUAGAAGCCCGCGUGAUGU against HS6ST3 | 0.236
41 | GUUGUGACCUGUCACGAUG against CTU1 | -1.99
42 | UUCUGUCCCAUAAAUAGAG against TMEM207 | -0.0552
43 | UGACUCAAAACUACCAUCC against CCNA2 | -0.751
44 | AAGGGAUAAGGGAUCAUCC against ST7 | -0.0379

Row | Sequence | seed-corrected z-score
45 | UUGGGUCCGACAGUGAAGA against FAAP20 | 0.502
46 | AUUGUAACGGGUUUUGUUC against CHRNB4 | -0.325
47 | UUCUUAUCAGCAGCUAGUC against CKAP5 | -2.74
48 | AAGAUGUCUGUGGUCAUGG against PLCB2 | 1.04
49 | AUGGUAACGAGCUGAAUCC against TWF1 | 0.694
50 | UUGUAUUCAUCCUUGAAGC against CCDC89 | -2.42
51 | UUCCGUUCCACCUCCAUCA against SPATC1 | -2.15
52 | AUUCUUAAUCUUUACAUCC against BRDTP1 | 0.809
53 | AAUGGUUUCACCGGCAGCG against IFRD2 | -2.09
54 | UUUGUGAUAGACUUCUUUC against CFAP126 | 1.14
55 | AAAACAUACAUUGACUUGC against LINC01098 | -0.153
56 | AGUACUACCAAAGAGAUGG against TBC1D23 | 0.0728
57 | UCCUUGUCGAACAUGAGCC against NTNG2 | -2.93
58 | UCUUGUCCAAGACUCCUUC against SMTN | -0.516
59 | UGAUUAACCAGUACUGAUG against C5orf42 | 0.83
60 | UUCCGAGAUAUGGAGGUAC against KIAA0368 | 0.95
61 | UUCUCUAGGAUGGAAAACC against LOC728752 | 0.253
62 | UUUUCUUGCGUAUGAAUUC against ZNF302 | 0.913
63 | UUUCAUAAUUGUCUCACUG against MTHFD2 | 0.341
64 | UUAACUGCAUCCCUAAUCC against AVEN | -1.22
65 | UUUGUAACAUCAAUCAGAG against EXOC4 | 0.287
66 | UUGUGGUUUAGGGUUUUCU against YBX1 | -2.1

Row | Sequence | seed-corrected z-score
67 | UGCUGGUUCAACUCAUCGC against DLGAP3 | -2.34
68 | UACGUUCUGAAUCAAGAAG against DENND5A | -0.28
69 | AAUGGUCUUGUUGGUCUCC against TSNARE1 | -2.7
70 | UUGUCUAAUGGUAAAGUGC against LDB2 | -0.144
71 | UCUUCACGCAGUAUCUUUC against SLC25A13 | 1.22
72 | UGACGGCUGGUCGUGAUCU against SPDYE2 | 0.00759
73 | UUCCUUCUCAGGAUAGUGG against IYD | 0.306
74 | UAGAGGCUCAUCAUAGAUG against GPATCH3 | -0.0793
75 | AUCUUUACGAGCUUCAGCC against FAM185BP | 1.55
76 | UAUAACUUGUCGGAAACGC against NPIPB3 | 0.406
77 | UAUCCAGUACGUGAGGCCC against LRP5L | -1.82
78 | UAAGUUGUGAUGAUAGGUU against ZNF98 | -0.0973
79 | AAACUUGUUUCUGCACAUG against OR2F1 | 1.3
80 | AAUCUUGCAAGGUUACUAC against USP33 | -1.31
81 | AAGUGGAACCGAUACUUCC against SPDYE14P | -0.205
82 | AGUGGAACAAGAUCUCAGU against NOL6 | 0.803
83 | UACUGUCGAACUUUGCCUG against HEPH | -1.6
84 | AUACAGAACAUAGUGGUUG against PSMD3 | -1.41
85 | UCCAGUGCAAUGACUCUUG against ZNF114 | -2.45
86 | UCACUGUCAAACUCGUGCC against ARHGAP33 | -2.08
87 | AAACUACCCAAUUGUAAUC against OR9A4 | 0.66
88 | UGCUUUAACUGGAUACAUC against NPHP1 | -2.27

Row | Sequence | seed-corrected z-score
89 | AAGUUGGUGAUUAAUCUCC against DERL2 | -0.311
90 | UUCCUUGGAGCUGGGAUCU against PSORS1C1 | -1.32
91 | UUCAUCAAAUUGGACAUCU against ATP6V1E1 | -0.95
92 | AUUGUUACUAUUGGACAGG against RFPL4A | 0.248
93 | UAUAUCAAAAUCCACUCGC against NDUFAF6 | 1.27
94 | UCCUGAACAGGCUUAUCCC against AXIN1 | 0.946
95 | UCCCAUACCAUCCACAGUG against SGCZ | 0.248
96 | AUGAUGUUCCUUGAAGUUC against DHRS2 | -0.594
97 | UAAGCGGUUCAUGCUGUGG against CPA5 | -0.872
98 | UACGUGAGCUGUGAUGAGC against IRF4 | -0.522
99 | UUGUCUAGAAAAGUCCUGG against UMODL1 | -2.58
100 | UAGAUUCUCGUGCACAGCC against KIFC3 | 0.0224
101 | UGAGUUUGAACCCAAAAGU against IGFL4 | 1.44
102 | UCACUGUAUCUAAUAAAGC against FRG1JP | -0.744
103 | UAUUCGUACUCAAACGUGC against SFPQ | -2.1
104 | UUCAGAUGUCCGUCUAUGC against ABLIM3 | 0.714
105 | UCUUCUCGAACAGAGGUCG against F2 | -0.0868
106 | UUCGUAUUCAACUGACUGC against TCP11L1 | 1.06
107 | UGAGUUUCCACUUCCAGCC against UBQLN4 | -2.2
108 | AUCGGUAAGAUCCUAAUGG against VPS13A | 0.281
109 | UCCUUUGAUAGCCUCUUCG against ELAVL3 | -0.214
110 | UUAGUGGUCAUGGGCUUCC against GTF2F1 | -0.176

Row | Sequence | seed-corrected z-score
111 | UUUAGUUCCUGAUCGAAAG against ZNF800 | 1.28
112 | UACAGUGCAGGAUCUUCUC against NBL1 | -0.461
113 | UUGAAGUUCAUUAGUCUCC against AK5 | -0.322
114 | UUAUUUAUUGCCGCUCAGG against SFTA2 | -2.64
115 | UCCAUGACGAAGCUGUUCU against SUV39H1 | 0.0817
116 | UGUUGUUCUUGACUGACUG against SNRPD2P1 | -4.32
117 | UUCGAUAGUCUGUUUCUGC against SLK | -2.56
118 | UCAUUGUUGAGGUGCGUGA against CDK5R1 | 1.16
119 | AACUUUUCACUGGUGACCC against C7orf55 | -0.00837
120 | AAAGCAAAUAGUAUGGUUC against ATG5 | 0.522
121 | UUCUUAUAUGUAGUACGGG against ZNF506 | -0.657
122 | UUUCUUCCAACGCAGUCUG against MRPS23 | -2.67
123 | UCCCUUCACAAAGAAAGAG against TLDC2 | 0.201
124 | UGUUUUGCCGUCGAGGUGC against LOC642620 | 0.782
125 | UAGAUCACCAAGCCCUUCC against EFNB1 | -0.0268
126 | UCCAAGUUCACGAAGAUUU against MMD | 0.344
127 | UUUGGAAGACUGGAGCAGG against CTIF | 0.631
128 | UUCUUCUACAGGCUUGAGG against SMNDC1 | -0.35
129 | UUUGGAUGUACGUGUAUAC against DYRK4 | 0.282
130 | UGGAAUAUGACUCUUUGCC against STRA8 | -0.991
131 | AAAGAGAUAAUGUUCCUCC against FAM180B | 0.869
132 | UUCAGUACCAGGCUGGGUG against COMT | 0.499
